The campaign covered roughly 5,500 compounds. About 2,000 (36%) were called active. About 18% were inconclusive and are not listed. Cut-off read from the data, not from the text of the source: active = normalized growth mostly below about 0.91 (no sharp cut-off); inconclusive = no clear call, values can overlap the other calls; inactive = mostly above about 0.92. The list shows a part of the results.
Experiment: chemical genetic growth profiling, strain panel (AID 1159580);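 note: tested at 20 µM; growth read once vehicle control cultures reached saturation at 30 °C; 1 = growth at the plate median or of vehicle wells; lower values mean less growth of the strain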
Conditions: S. cerevisiae deletion strains, growth OD

Measured: normalized growth

CC1=C(/C=C/C(C)=C/C=C/C(C)=C/C(=O)Nc2ccc(O)cc2)C(C)(C)CCC1
inactive: locus YAL013W, strain DEP1, active compounds read low 0.99 | locus YAL040C, strain CLN3, active compounds read low 1.09 | locus YCL061C, strain MRC1 (second series), active compounds read low 0.995 | locus YDR150W, strain NUM1, active compounds read low 1.01 | locus YDR363W, strain ESC2, active compounds read low 0.968 | locus YER002W, strain NOP16, active compounds read low 1.02 | locus YGR078C, strain PAC10, active compounds read low 1.02 | locus YMR263W, strain SAP30, active compounds read low 0.994 | locus YMR307W, strain GAS1, active compounds read low 0.989 | locus YNL128W, strain TEP1, active compounds read low 1.02 | locus YNL175C, strain NOP13, active compounds read low 1.02 | locus YNL197C, strain WHI3, active compounds read low 1.01 | locus YNL224C, strain SQS1, active compounds read low 0.998 | locus YNL322C, strain KRE1, active compounds read low 0.993 | locus YOR083W, strain WHI5 (second series), active compounds read low 0.952

Reference: PubChem BioAssay AID1159580 (chemical genetic matrix, 2015)
